Wnt act = Wnt/beta-catenin pathway activators, primary screen, cell-based, plate reader, single point; Wnt/beta-catenin reporter cell assay, activator; activation, % at 9.35 µM; 300,000 compounds, 1.2% hits; AID 743398, 2014; in the data active = activation above about 30%, passing the limit was not always enough
AHR act = AHR activators, primary screen, cell-based, luminescence, luciferase reporter, human; AID 2796, 2010; Aryl hydrocarbon receptor (Homo sapiens), P35869; activation, % at 5 µM; AHR-responsive luciferase reporter cells; 320,000 compounds, 2.5% hits; in the data active = activation above about 47%
esBAF inh = Bmi1 luciferase reporter increase in mESCs, primary screen, esBAF inhibitor project, mouse ES cells, Bmi1 luciferase knock-in, single point. reporter increase, % at 12.5 µM. 24 h; 100% = twice the neutral-well signal. 350,000 compounds, 2% hits; in the data active = activation above about 40%;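 note: a rise in the Bmi1 reporter signal indicates esBAF inhibition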
MITF act = activators of MITF-driven TRPM1 promoter reporter, primary screen, cell-based, SK-MEL-5, luciferase, single point. SK-MEL-5 TRPM1-promoter luciferase, 24 h; % of positive control, neutral wells = 0. activation, % at 12.5 µM. 300,000 compounds, 0.75% hits;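 active = mean activation of at least 80% with every replicate also reaching 80%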
FXN GAA850 act = FXN promoter activators, primary screen, cell-based, luciferase luminescence, HEK293 lucGAA850. 360,000 compounds, 0.56% hits. AID 540364, 2011. HEK293 lucGAA850 FXN promoter luciferase reporter, 24 h; percent of 10 µM SAHA response. activation, % at 6 µM;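 active = activation above the average of all compounds screened plus 3 SD, cutoff fixed separately per campaign, cut at about 7.5% in these data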
A number is an active result. An excerpt weighted towards active compounds, which were near 4.2% of everything screened.

For CCc1ccc(OCC(=O)NNC(=S)NC(=O)C2CCCCC2)c(Br)c1 the results were Wnt act inactive, AHR act inactive, MITF act inactive and FXN GAA850 act inactive.
`O=c1cc(-c2ccccc2)oc2cccc(O)c12` gave Wnt act inactive, esBAF inh 45, MITF act inactive and FXN GAA850 act inactive.
`C[C@H]1CCCCO[C@@H](CN(C)C)[C@@H](C)CN([C@@H](C)CO)C(=O)c2cc(NC(=O)Nc3ccc4c(c3)OCO4)ccc2O1` gave esBAF inh inactive.
COc1ccc(NC(=O)N(C)C[C@@H]2OCCCC[C@@H](C)Oc3ccc(NC(=O)Nc4ccc5c(c4)OCO5)cc3C(=O)N([C@@H](C)CO)C[C@H]2C)cc1 was read as esBAF inh inactive.
CCCCOC(=O)Nc1ccc(C)c(Cl)c1 was read as Wnt act inactive, AHR act inactive, esBAF inh 57, MITF act inactive and FXN GAA850 act inactive.
For c1ccc(-c2cnnc(-c3ccccn3)n2)cc1 the results were Wnt act inconclusive, AHR act inactive, esBAF inh inactive, MITF act inconclusive and FXN GAA850 act inactive.
O=C(CN1CCOCC1)NCC[C@H]1CC[C@H](NC(=O)c2ccccc2F)[C@@H](CO)O1 was read as esBAF inh inactive.
Screening COc1cccc(C=NN2CCCCCC2)c1OC returned Wnt act inactive, esBAF inh 45, MITF act inactive and FXN GAA850 act inactive.
`CCOC(=O)c1[nH]cnc1C(=O)Nc1cccc(OC)c1` gave Wnt act inactive, AHR act inactive, esBAF inh inactive, MITF act inactive and FXN GAA850 act inactive.
For CN(C)c1ccc(/C=N/NC(=O)c2ccccc2)cc1 the results were Wnt act inactive, AHR act 47, esBAF inh inactive, MITF act inactive and FXN GAA850 act inactive.
For COC(=O)c1c(NC(C)=O)sc(C(=O)Nc2ccccc2F)c1C the results were Wnt act 37, AHR act inactive, MITF act inactive and FXN GAA850 act inactive.
COC(=O)C[C@H]1C[C@@H]2c3cc(NS(=O)(=O)c4ccccc4)ccc3O[C@@H]2[C@@H](CO)O1 was read as esBAF inh inactive.
For NC(=S)N/N=C/c1ccc(-c2ccc(SC(F)F)cc2)o1 the results were Wnt act inactive, AHR act 53 and FXN GAA850 act inactive.
For CCn1c(COc2ccccc2)nc2ccccc21 the results were Wnt act inactive, AHR act inactive, esBAF inh 58, MITF act inactive and FXN GAA850 act inactive.
For C[C@@H]1CCCCO[C@H](CN(C)C(=O)Cc2ccccc2)[C@H](C)CN([C@H](C)CO)C(=O)c2cc(NC(=O)Nc3ccc(F)cc3)ccc2O1 the results were esBAF inh inactive.
C[C@H]1CN([C@@H](C)CO)C(=O)c2cc(NS(=O)(=O)c3ccc(F)cc3)ccc2O[C@@H]1CN(C)CC1CC1 was read as esBAF inh inactive.
For COC(=O)Nc1nc2ccc(SC(C)C)cc2[nH]1 the results were Wnt act inactive, AHR act inactive, esBAF inh inactive, MITF act inactive and FXN GAA850 act inactive.
For COc1cc(OC)cc(-c2noc(-c3csc([C@@H]4C[C@H](O)[C@@H](CO)O4)n3)n2)c1 the results were Wnt act inactive, esBAF inh 48 and FXN GAA850 act inactive.
`N#C/C(=C/c1ccc([N+](=O)[O-])cc1)C(=O)Nc1ccccc1O` gave Wnt act inactive, AHR act 67.8, MITF act inactive and FXN GAA850 act inactive.
For Cn1c(O)c(/C=C2\C=NN=C2c2ccccc2)sc1=S the results were Wnt act inactive, AHR act 75, MITF act inactive and FXN GAA850 act inactive.
Screening CCS(=O)(=O)Nc1ccc2c(c1)C(=O)N(C)C[C@@H](OC)[C@@H](C)CN(C)[C@@H](C)CO2 returned esBAF inh inactive.
For O=C(Nc1ccc2c(c1)OCO2)N1CCCC1 the results were AHR act 69.9, esBAF inh inactive, MITF act inactive and FXN GAA850 act inactive.
Screening Cc1c(/C=C/C(=O)c2ccc(O)cc2)cnn1C returned Wnt act inconclusive, AHR act inactive, MITF act inactive and FXN GAA850 act inactive.
CO[C@H]1CN(C)C(=O)c2ccc(NS(C)(=O)=O)cc2OC[C@@H](C)N(C(=O)NC(C)C)C[C@H]1C was read as esBAF inh inactive.
COc1ccc(CN(C)C[C@H]2OCCCC[C@@H](C)Oc3ccc(NC(=O)c4ccccc4)cc3C(=O)N([C@@H](C)CO)C[C@@H]2C)cc1 was read as esBAF inh inactive.
For C[C@H](O)C#Cc1ccc2c(c1)O[C@H](CN(C)Cc1ccccn1)[C@@H](C)CN([C@H](C)CO)S2(=O)=O the results were esBAF inh inactive.
COc1ccc(C)cc1NC(=O)C(OC(=O)CNC(=O)c1cc(C)cc(C)c1)c1ccccc1 (stereo not drawn) was read as Wnt act inactive, AHR act 67, MITF act inactive and FXN GAA850 act inactive.
For CCCC(=O)Nc1ccc2c(c1)C(=O)N(C)[C@H]1CC[C@@H](CC(=O)NCC3CC3)O[C@H]1CO2 the results were esBAF inh inactive.
O=C(Nc1ccc(-c2nc3ccccc3o2)cc1)c1ccc(N2CCOCC2)c([N+](=O)[O-])c1 was read as Wnt act inactive, AHR act 54.5, MITF act inactive and FXN GAA850 act inactive.
`CCCNC(=O)c1cccc(Br)c1` gave Wnt act inactive, AHR act inactive, MITF act inactive and FXN GAA850 act inactive.
Screening C[C@H](CO)N1C[C@H](C)[C@@H](CN(C)CC2CCCCC2)Oc2ccc(NS(=O)(=O)c3ccc(F)cc3)cc2CC1=O returned esBAF inh inactive.
CCOC(=O)N1CCN(C(=O)CNC(=O)c2ccccc2F)CC1 was read as Wnt act inactive, AHR act inactive, esBAF inh inactive, MITF act inactive and FXN GAA850 act inactive.
Cc1ccc(NC(=O)CC2CCCC2)c(Br)c1 was read as Wnt act inactive, AHR act inactive, esBAF inh 50, MITF act inactive and FXN GAA850 act inactive.
Screening O=C(Nc1ccc2c(c1)OCO2)c1cc(C2CCCCN2S(=O)(=O)c2cccs2)on1 (stereo not drawn) returned Wnt act inactive, esBAF inh inactive and FXN GAA850 act inactive.
For Cc1ccc2nc(CCc3ccc(N)cc3)[nH]c2c1 the results were Wnt act inactive, AHR act 52, esBAF inh inactive, MITF act inactive and FXN GAA850 act inactive.
For O=C(Nc1ccc2ccccc2n1)c1ccc(Cl)cc1 the results were Wnt act 44, AHR act inactive, esBAF inh inactive, MITF act inactive and FXN GAA850 act inactive.
Cc1ccc(S(=O)(=O)N(C)C[C@@H]2Oc3ccc(NC(=O)CCN4CCOCC4)cc3CC(=O)N([C@H](C)CO)C[C@H]2C)cc1 was read as esBAF inh inactive.
CCN(CC)C(=O)c1cc(-c2ccccc2OC)on1 was read as Wnt act inactive, AHR act 47.9, esBAF inh inactive, MITF act inactive and FXN GAA850 act inactive.
For O=C(Nc1ccc2c(c1)OCCO2)N1CCN(Cc2ccccc2)CC1 the results were Wnt act inactive, AHR act inactive, esBAF inh 55.3, MITF act inactive and FXN GAA850 act inactive.
